ARNT-TACC3 inh: ARNT/TACC3 interaction disruption; 390,000 tested, 0.66% active; AID 623870; inhibition, % at 9.99 µM; AlphaScreen His-ARNT PAS-B/GST-TACC3 binding, luminescence; TACC3 fragment carries E629A point mutation; Q9Y6A5;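 active means mean inhibition of replicates at least 50% and at least half of replicates each reaching 50%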
NRP1-CendR mod: modulators of CendR peptide binding to human neuropilin-1; O14786; FAM-RPARPAR peptide binding to NRP-1, fluorescence polarization; inhibition, % at 25 µM; 360,000 tested, 0.85% active; AID 602438;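 active means inhibition or corrected inhibition above about 18%, plus a signal ratio from 0.5 to 1.5, limit read from the data, passing the limit was not always enough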
PglD DTNB: inhibitors of Campylobacter jejuni PglD acetyltransferase | purified PglD enzyme, DTNB colorimetric CoA detection | inhibition, % at 12.5 µM | 360,000 tested, 0.098% active; in the data active means inhibition above about 16%, passing the limit was not always enough
PDI inh: blocks human protein disulfide isomerase activity; PDI insulin aggregation turbidity, A650, 90 min; P07237; AID 588391; inhibition, % at 10 µM; 350,000 tested, 0.052% active;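 active means mean inhibition across replicates of 30% or more, whatever share of single replicates reach that level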
Target sequence (P07237 whole entry, looked up): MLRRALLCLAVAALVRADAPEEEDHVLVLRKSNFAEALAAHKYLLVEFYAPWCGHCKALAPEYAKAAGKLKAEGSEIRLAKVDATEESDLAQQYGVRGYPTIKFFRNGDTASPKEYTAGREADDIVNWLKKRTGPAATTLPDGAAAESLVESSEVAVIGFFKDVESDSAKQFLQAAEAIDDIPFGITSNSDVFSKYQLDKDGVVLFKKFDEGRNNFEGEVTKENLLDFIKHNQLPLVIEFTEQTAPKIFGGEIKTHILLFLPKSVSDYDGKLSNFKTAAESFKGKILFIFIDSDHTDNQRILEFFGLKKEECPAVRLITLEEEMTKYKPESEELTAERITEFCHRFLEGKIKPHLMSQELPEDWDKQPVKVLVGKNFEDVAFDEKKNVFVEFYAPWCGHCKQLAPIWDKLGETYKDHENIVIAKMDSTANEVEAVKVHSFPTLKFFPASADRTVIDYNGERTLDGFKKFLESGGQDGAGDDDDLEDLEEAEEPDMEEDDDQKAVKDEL
ALR H2O2 inh: blocks human ALR sulfhydryl oxidase activity. inhibition, % (test concentration not listed). 290,000 tested, 3.8% active. AID 485317. P55789. purified ALR, DTT oxidation, H2O2 HRP-luminol luminescence;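 active means mean replicate inhibition above about 79%, with every replicate also reaching it, limit read from the data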
ERp5 inh: blocks human ERp5 reductase activity on insulin. Q15084. ERp5 insulin aggregation, absorbance 650 nm, 90 min. inhibition, % at 9.99 µM. 350,000 tested, 0.05% active;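 active means mean replicate inhibition above about 25%, with every replicate also reaching it, limit read from the data, passing the limit was not always enough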
A number is an active result; 0 = inactive; ? = inconclusive; - = no result shown. Only a selection was taken, and hits are over-represented in it overall.

SMILES	ARNT-TACC3 inh	NRP1-CendR mod	PglD DTNB	PDI inh	ALR H2O2 inh	ERp5 inh
COc1cc(C(=O)NCC(c2cccnc2)N2CCN(c3ccccc3)CC2)cc(OC)c1OC (stereo unspecified)	0	0	0	-	98.5	0
CN1[C@@H]2c3ccc(/C=C/c4ccccc4)c(=O)n3C[C@@H]2[C@@H](CO)[C@@H]1C(=O)NC1CCCC1	-	-	-	-	-	0
CC(=O)Nc1ccc(S(=O)(=O)NNc2cccc(C)c2)cc1	0	0	0	0	99	0
C/C=C/c1ccc([C@H]2[C@@H](CO)N(C(=O)CN(C)C)[C@@H]2CNC(=O)CC)cc1	-	-	-	-	-	0
COc1cc(/C=N/N2C(=O)c3ccccc3C2=O)ccc1O	0	0	0	0	0	0
O=C(NC1CC2CCC(C1)N2Cc1nnnn1Cc1ccco1)NC12CC3CC(CC(C3)C1)C2 (stereo unspecified)	0	0	0	0	80	-
CCOC(=O)C1=C(c2ccccc2)N=c2s/c(=C\c3cccc(O)c3)c(=O)n2C1c1cccs1 (stereo unspecified)	0	0	-	60.7	0	-
CCCCn1cnc2cc(NCc3ccncc3)ccc21	0	0	0	0	0	0
COc1ccc(N=Cc2c(O)[nH]c3ccccc23)cc1	0	0	0	0	0	-
CC(C)NC(=O)CC1Nc2c3ccccc3nc(=S)n2C1=O (stereo unspecified)	0	0	0	0	88	-
ONC(=Nc1ccc(Cl)cc1)c1ccc(Cl)cc1	0	0	0	0	78.1	-
Cc1ccc(-c2cnc3c(c2)C(=O)N([C@@H](C)CO)C[C@@H](C)[C@@H](CN(C)C(=O)c2cccnc2)O3)cc1	0	-	0	-	-	0
O=[N+]([O-])c1cccc(C(=Nc2ccc(Cl)cc2)NO)c1	0	0	0	0	84.9	-
Cc1ccc2[nH]c(=O)c(C3C(C#N)=C(N)Oc4c3ccc3cccnc43)cc2c1 (stereo unspecified)	50.0	0	0	0	0	-
CC(C)NC(=O)N[C@H]1CC[C@@H](CCn2cc(-c3ccccc3)nn2)O[C@@H]1CO	-	-	0	-	-	0
CCC(=O)N[C@H]1CC[C@@H](CC(=O)NCC2CCCCC2)O[C@@H]1CO	0	-	0	-	-	0
Cc1ccccc1NC1C=CS(=O)(=O)C1 (stereo unspecified)	0	0	0	0	0	-
Cc1ccc(/C=N/Nc2ccc3ccccc3n2)o1	0	0	0	0	99	0
COc1ccc2[nH]c3c(Cl)ncnc3c2c1	0	0	-	0	0	0
C[C@@H]1CN([C@H](C)CO)C(=O)Cc2cc(NC(=O)Nc3ccc(F)cc3)ccc2O[C@H]1CN(C)S(=O)(=O)c1ccc(Cl)cc1	0	-	0	-	-	0
O=C(CSc1nc2c(sc3ccccc32)c(=O)n1CCCN1CCCC1)NCc1ccccc1	0	0	-	0	0	0
O=C(Cc1ccccn1)N[C@H]1CC[C@@H](CCNC(=O)c2cc(Cl)cc(Cl)c2)O[C@@H]1CO	0	-	0	-	-	0
COc1ccc(S(=O)(=O)Cc2ccc(C(=O)NCCCN(C)c3ccccc3)o2)cc1	0	0	0	0	98.6	-
CCCSc1nnc(NC(=O)CSc2sc3c(O)cc(=O)[nH]c3c2C#N)s1	0	0	0	0	?	0
N#Cc1c(=O)c2nc(NCc3ccccc3)ncc2n2ccccc12	53	0	0	0	0	-
SMILES	ARNT-TACC3 inh	NRP1-CendR mod	PglD DTNB	PDI inh	ALR H2O2 inh	ERp5 inh
CN(C)c1ccc(CNC(=O)c2cc(S(=O)(=O)N3CCCC3)cn2C)cc1	0	0	0	-	98.0	0
CC(C)COc1ccc(-c2nn(-c3ccccc3)cc2/C=C2/SC(=S)N(CC(=O)O)C2=O)cc1	0	0	0	0	97	0
Cc1ccccc1NC(=S)c1nc2ccccc2[nH]1	49	0	0	0	0	0
COc1cc(CNc2ccc3[nH]c(=O)[nH]c3c2)ccc1OCc1ccccc1	0	0	0	0	0	0
Cc1ccc(S(=O)(=O)NNc2ccccc2)cc1	0	0	-	0	100	0
O=C(C[C@@H]1C=C[C@H](NC(=O)C2CCOCC2)[C@H](CO)O1)NCc1ccccc1Cl	-	-	-	-	-	0
Cc1nn(C(C)C(=O)N/N=C/c2ccc(N(C)C)cc2)c(C)c1[N+](=O)[O-] (stereo unspecified)	0	0	0	0	98.5	0
CC(C)c1ccc2c(c1)C1(NN=C(c3ccccc3)S1)C(=O)N2 (stereo unspecified)	50	0	0	0	0	-
CC(C)[C@H](N)c1nnc(SCC(=O)c2ccc(Cl)cc2)o1	0	0	0	0	98	-
C/C(=N\Nc1nc(C)cc(C)n1)c1ccc(C)o1	-	0	0	0	91.0	0
O=C(O)CCc1ccc(-c2cccs2)n1NC(=O)c1ccc(Cl)cc1Cl	0	0	0	0	0	-
C[C@@H]1CCCCO[C@@H](CN(C)S(=O)(=O)c2cccs2)[C@H](C)CN([C@H](C)CO)C(=O)c2cc(NS(=O)(=O)c3ccc(F)cc3)ccc2O1	0	-	0	-	-	0
C[C@H](NC(=O)C[C@@H]1CC[C@@H]2[C@H](COC[C@H](O)CN2C(=O)Nc2ccccc2)O1)c1ccccc1	0	-	0	-	-	0
O=C(NCc1cccnc1)c1cc(-c2ccccc2)on1	0	0	0	0	0	-
CO[C@H](C(=O)N(C)C[C@H]1OCc2ccccc2-c2c(n(C)c3ccccc23)C(=O)N([C@@H](C)CO)C[C@@H]1C)c1ccccc1	0	-	0	-	-	0
N#C/C(=C\c1cc2ccccc2nc1N1CCCCC1)C(N)=O	0	0	-	0	93	0
COc1cc(C(=O)N/N=C/c2cn(Cc3ccccc3)c3ccccc23)ccc1O	0	0	0	0	84.6	0
COc1ccc(-n2nnc3c(=O)n(CC(=O)Nc4ccc5c(c4)OCCO5)cnc32)cc1OC	0	0	0	0	0	0
CCCNC(=O)C[C@H]1CC[C@@H]2[C@H](COc3ccc(NC(=O)CCC)cc3C(=O)N2C)O1	0	-	0	-	-	0
Cc1noc(C)c1C(=O)N1CCC1(C)C(=O)NS(=O)(=O)c1cccc(Cl)c1 (stereo unspecified)	-	41	0	0	-	0
CCCNC(=O)C[C@@H]1CC[C@H]2[C@H](COc3ccc(NC(=O)c4cccc(C(F)(F)F)c4)cc3C(=O)N2C)O1	0	-	0	-	-	0
COc1ccc(C(=O)NC(=S)NNC(=O)c2ccc(C)cc2)cc1	0	0	-	0	0	0
CC(=O)c1cccc(S(=O)(=O)Nc2cccc(S(=O)(=O)NC3=NCCC3)c2)c1	0	0	0	0	0	0
CSCc1ccc(C(=O)N2CCCC(Nc3ccc4c(c3)OCCO4)C2)o1 (stereo unspecified)	0	0	0	0	99	0
COC(=O)Cc1ccc(NC(=S)NCCSc2ccc(C)cc2)cc1	-	29.2	-	0	0	0
SMILES	ARNT-TACC3 inh	NRP1-CendR mod	PglD DTNB	PDI inh	ALR H2O2 inh	ERp5 inh
Cc1cc(C(=O)CN2C(=O)CCC2=O)c(C)n1Cc1ccccc1	0	0	0	0	94	-
CNC(=O)C1Cc2ccccc2CN1S(=O)(=O)c1ccc(OC)c(OC)c1 (stereo unspecified)	0	0	0	0	0	0
COc1ccc(-c2cnc3c(c2)C(=O)N([C@H](C)CO)C[C@@H](C)[C@@H](CN(C)C(=O)CN(C)C)O3)cc1	0	-	0	-	-	0
COCCNC(=O)c1cc2c(c(-c3cccc(C4=CCCCC4)c3)n1)[C@H](CCO)N([S@@](=O)C(C)(C)C)C2	-	-	-	-	-	0
Cc1cnc(C=NNC(N)=S)c2cccc(N)c12	0	25.8	-	0	-	0
CCOc1ccc(CSC(=N)N)cc1[N+](=O)[O-]	0	0	0	0	98	-
COc1cc(/C=C/C(=O)OCC(=O)NC(=O)NC(C)C)ccc1O	0	0	0	0	98.8	0
C[C@H](CO)N1C[C@H](C)[C@@H](CN(C)Cc2ccc(C(F)(F)F)cc2)Oc2c(NS(=O)(=O)c3cn(C)cn3)cccc2C1=O	-	-	0	-	-	0
COc1ccc(-n2c(CNC(=O)c3cccs3)n[nH]c2=S)cc1	0	31	0	0	0	0
O=C(CSc1n[nH]c(-c2cccnc2)n1)Nc1ccccc1	0	0	0	0	0	-
CC(C)n1ncc2c(C(=O)Nc3ccc(S(N)(=O)=O)cc3)cc(C3CC3)nc21	0	45.6	0	0	0	0
